Max response and Potency data for 21 molecules are collected here from PubChem BioAssay (NCATS).

Inconclusive results are not listed. A number with no mark means an inactive call. The source made the active and inactive calls. The call rests on the fitted dose curve; in most records, active means well fitted inhibition curve with a large enough effect; inconclusive means small, poorly fitted or top-dose-only effect; inactive means flat fitted curve, though single readings scatter.
On the % scale 0 is the no-effect control and ±100 the full control effect; potency means the concentration at half of the fitted maximal effect.

For this experiment, the system named is KB-3-1. Nature of the experiment: Cytotoxic Profiling of Annotated Libraries Using Quantitative High-Throughput Screening (AID 1296008). Further: nearly all actives have a fitted effect of over 60% in size. As to conditions: Five cell lines viability, CellTiter-Glo ATP luminescence, 48-72 h; max response: stronger effect = lower value. The procedure, abridged: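 Cells exposed to compounds for 48 or 72 hr at 37 degrees Celsius. Viability read as ATP-coupled luminescence with CellTiter-Glo after 10 min at room temperature.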
Regarding `CCCN(CCC)S(=O)(=O)c1ccc(C(=O)O)cc1`, the max response is 20.4%. As for `c1ccc(CC2=NCCN2)cc1`, the max response was -6.13%. On the same count and under the same terms, for `CC(C)[N+](C)(C)CC(O)COc1cccc2ccccc12` (stereo unspecified) the value was -4.04%. Take `C[C@H]1O[C@@H](O[C@H]2CC[C@@]3(C)[C@H](CC[C@@H]4[C@@H]3C[C@@H](O)[C@]3(C)[C@@H](C5=CC(=O)OC5)CC[C@]43O)C2)C[C@H](O)[C@@H]1O[C@H]1C[C@H](O)[C@H](O[C@H]2C[C@H](O)[C@H](O[C@@H]3O[C@H](CO)[C@@H](O)[C@H](O)[C@H]3O)[C@@H](C)O2)[C@@H](C)O1`: the Potency is 259 nM (active). As to `O=[N+]([O-])c1ccc(/C=N\O)o1`, the max response is -13.1%. `CC(=O)OCC1=C(C(=O)O)N2C(=O)[C@@H](NC(=O)CSc3ccncc3)[C@H]2SC1`: the max response is 2.34%.

Regarding `CC[C@H](c1ccc(O)cc1)[C@@H](CC)c1ccc(O)cc1`, the max response is 5.55%.

For `C/C=C/C=N/NC(=O)c1ccncc1`, the max response is -15.9%. Turning to `CCOc1ccccc1C(N)=O`, the max response was -15.7%. Same read-out and setting: the same measure for `NCCNc1cccc2ccccc12`: -12.5%; for `O=C(Oc1cccc2cccnc12)c1ccccc1`: 6.72%; for `O=S(c1cc(Cl)cc(Cl)c1O)c1cc(Cl)cc(Cl)c1O`: -2.92%. For the molecule `CN1CCN(CCC(=O)N2c3ccccc3Sc3ccc(C(F)(F)F)cc32)CC1`, the max response is 5.81%. Turning to `C=C1c2cccc(O)c2C(O)=C2C(=O)[C@]3(O)C(O)=C(C(N)=O)C(=O)[C@@H](N(C)C)[C@@H]3[C@@H](O)[C@H]12`, the max response was -4.44%.

For the molecule `Nc1ccc(C(=O)NCC(=O)O)cc1`, the max response was 28.3%. Same read-out and setting: the same measure for `CN1CCN(C2=Nc3ccccc3Sc3ccc(Cl)cc32)CC1`: -8.12%; for `C#C[C@]1(O)CC[C@H]2[C@@H]3CCc4cc(OC)ccc4[C@H]3CC[C@@]21C`: 0.369%. As to `O=C(Nc1ccc([N+](=O)[O-])cc1)Nc1ccc([N+](=O)[O-])cc1`, the max response was -1.19%. Same read-out and setting: the same measure for `COc1cc([C@H]2Oc3cc([C@H]4Oc5cc(O)cc(O)c5C(=O)[C@@H]4O)ccc3O[C@@H]2CO)ccc1O`: 47.9%; for `Nc1nc(Cl)nc2c1ncn2[C@@H]1O[C@H](CO)[C@@H](O)[C@@H]1F`: 2.36%. Regarding `CC(=O)O[C@]1(C(C)=O)CC[C@H]2[C@@H]3C=C(Cl)C4=CC(=O)CC[C@]4(C)[C@H]3CC[C@@]21C`, the max response was 2.1%.
